HEK293 tox: cytotoxic in the GLP-1 receptor inverse agonist counter-screen; Potency, µM (titrated, usually from 38.3 µM), for inactives: at the top dose activity change, negative = inhibition, most hits filed as inhibitors; HEK293 cAMP-luciferase reporter cells, luminescence, 24 h; 0.13% of 410,000 active; AID 624418;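 note: loss of luciferase light is scored as toxicity; potency is the fitted concentration of half-maximal effect; % is set by controls: 0 for no effect and ±100 for the full control effect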
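A 23 nL compound transfer followed 12 hours of cell culture at 37 deg C; exposure then lasted 24 hr. Luciferase assay detection reagent was dispensed and plates read for luminescence after a 12 min room-temperature wait.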
GLP1R inv ag: inverse agonists of human GLP-1 receptor | HEK293 GLP-1R CRE-luciferase, luminescence, 24 h; GLP-1R form is constitutively active | Potency, µM (highest dose often 38.3 µM), without a hit: top-dose activity change, negative = inhibition, actives largely listed as inhibitors | 1.6% of 410,000 active | AID 624417; note: potency is the fitted concentration of half-maximal effect; % is set by controls: 0 for no effect and ±100 for the full control effect; nearly all actives have a fitted effect of over 55% in size
Target sequence (P43220 whole entry, looked up): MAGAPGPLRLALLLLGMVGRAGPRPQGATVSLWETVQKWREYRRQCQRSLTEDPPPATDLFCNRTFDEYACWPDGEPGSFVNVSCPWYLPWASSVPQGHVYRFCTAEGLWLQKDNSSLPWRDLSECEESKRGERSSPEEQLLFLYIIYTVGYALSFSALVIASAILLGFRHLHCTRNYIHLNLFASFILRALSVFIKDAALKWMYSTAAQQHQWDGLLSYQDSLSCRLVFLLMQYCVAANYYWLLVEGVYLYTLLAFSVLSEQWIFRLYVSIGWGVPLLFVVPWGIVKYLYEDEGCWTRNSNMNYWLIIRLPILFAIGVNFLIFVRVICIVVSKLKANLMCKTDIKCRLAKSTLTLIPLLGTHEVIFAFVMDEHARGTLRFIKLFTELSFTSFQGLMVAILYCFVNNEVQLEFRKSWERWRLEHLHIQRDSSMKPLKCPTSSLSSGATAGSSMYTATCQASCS
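Using stably transfected HEK293 (constitutively active GLP-1R, cAMP-luciferase reporter), compounds were incubated 24 hr and luciferase measured by luminescence.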
GLP-1R agonist: activates the human GLP-1 receptor. P43220. 0.007% of 380,000 active. HEK293 GLP-1R CRE-luciferase, luminescence, 4-6 h; cells express a hypersensitive GLP-1R form. Potency, µM (doses to about 45.6 µM), without a hit: top-dose activation, hits mostly activators; note: potency is the fitted concentration of half-maximal effect; % of control where 0% means no effect
uPA generation: cell surface uPA generation inhibition; Potency, µM (titrated, usually from 38.3 µM), for inactives: at the top dose activity change, negative = inhibition, most hits filed as inhibitors; 0.31% of 330,000 active; AID 540303; cell surface uPA generation assay, qHTS; active = well fitted inhibition curve with a large enough effect; inconclusive = small, poorly fitted or top-dose-only effect; inactive = no such curve, though single readings can be large or run the other way; tested in mouse RAW 264.7 cells; note: potency is the fitted concentration of half-maximal effect; % is set by controls: 0 for no effect and ±100 for the full control effect; nearly all actives have a fitted effect of over 55% in size
Mm-Cpn inhibitor: inhibitors of Methanococcus maripaludis chaperonin TRiC (MmCpn); purified Mm-Cpn ATPase, ADP Transcreener TR-FRET; Potency, µM (titrated, usually from 76.9 µM), for the others: top-dose activity, negative = inhibition, usual class: inhibitors; 0.031% of 330,000 active; note: potency is the fitted concentration of half-maximal effect; % is set by controls: 0 for no effect and ±100 for the full control effect; nearly all actives have a fitted effect of over 80% in size
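25 nM Mm-CPN + cpd, 10 min 37°C; + 10 uM ATP, 30 min 37°C; buffer 30 mM Tris pH 7.4, 100 mM KCl, 5 mM MgCl2, 1 mM DTT; Transcreener ADP HTRF detection 30 min RT.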
CCT chaperon mod: cytosolic chaperonin activity modulation; purified chaperonin ATPase assay, HTRF ADP detection, 30 min; activity change, % (no concentration beside the values), hits read low; 0.3% of 360,000 active; AID 651819; in the data active = activity change below about -30%; note: % is set by controls: 0 for no effect and ±100 for the full control effect
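ATPase activity: ADP formed was measured by HTRF Transcreener (665/615 nm ratio) after 30 min at 37 deg C with 10 uM ATP. Compounds screened at one 76 uM concentration against 40 or 20 nM TRiC in Tris pH 7.4/KCl/MgCl2/DTT buffer.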
Numbers without * were called inactive; ? = inconclusive; / = no result given. Compounds with a hit are over-represented: about 2.2% of the library has one in this group of screens. Unless noted, calls come from the whole dose curve; as a rule, active = well fitted curve in the direction sought with a large enough effect; inconclusive = small, poorly fitted or top-dose-only effect, or another doubt; inactive = no such curve, though single readings can be large; an effect the other way counts as inactive or inconclusive.

SMILES	HEK293 tox	GLP1R inv ag	GLP-1R agonist	uPA generation	Mm-Cpn inhibitor	CCT chaperon mod
CCCCN1CC(COCc2ccccc2)Oc2cccc(Oc3cc(C)c(C)c(C)c3)c2S1(=O)=O (stereo not drawn)	-21.8%	2.82µM*	-1.8%	15.4%	/	-0.2
Cc1ccc(C)c(NC(=O)CN2C(=O)CCc3cc(S(=O)(=O)N4CCCCC4)ccc32)c1	1.8%	-13.9%	/	/	/	/
CCC(C(=O)O)C1OC(C(C)C(O)C(C)C(=O)C(CC)C2OC3(C=CC(O)C4(CCC(C)(C5CCC(O)(CC)C(C)O5)O4)O3)C(C)CC2C)C(C)CC1C (stereo not drawn)	/	/	-5.7%	/	/	/
CC(C)Cc1ccc(C(C)C(=O)Nc2cccnc2)cc1 (stereo not drawn)	-17.5%	7.94µM*	-6.5%	-4.4%	-12.3%	0.2
CC1(c2ccc(OC(F)F)cc2)NC(=O)N(CC(=O)Nc2ccc(F)cc2)C1=O (stereo not drawn)	-13.1%	?	17.3%	-1.0%	-0.2%	1.1
CCc1ccccc1NC(=O)C1CCN(C2=NS(=O)(=O)C(c3ccc(C)c(C)c3)=C2C)CC1	-4.4%	0.4%	/	/	/	/
Cc1cc(C)c(S(=O)(=O)N2CCN(C(=O)c3c(C)nn(-c4ccccc4)c3Cl)CC2)c(C)c1	-7.6%	8.91µM*	-18.6%	-7.8%	/	-1.4
C=CCOC(=O)C1=C(C)OC(N)=C(C#N)C1c1ccc(OC)c(CSc2ccccn2)c1 (stereo not drawn)	-4.1%	9.4%	11.2%	-2.0%	-1.2%	-84.7*
FC(F)(F)c1nc(-c2cccs2)ncc1-c1nnnn1-c1ccc(Cl)cc1	-29.2%	7.08µM*	-14.6%	-9.3%	-0.4%	1.5
CN1CCN(c2ccc(-c3nc(-c4ccccc4)no3)cc2[N+](=O)[O-])CC1	1.8%	?	/	/	/	/
CS(=O)(=O)c1ccc(-c2cccc(NC(=O)c3ccco3)c2)nn1	-10.0%	5.7%	1.6%	2.9%	0.0%	0.2
COc1ccc(-c2cn3ccccc3n2)cc1	1.2%	?	-5.7%	2µM*	-1.7%	-3.0
O=C(NCC(c1ccc2c(c1)OCO2)N1CCOCC1)c1cccc(Cl)c1 (stereo not drawn)	-1.0%	13.9%	/	/	/	/
Cn1cnnc1Sc1ccc(C(F)(F)F)cc1[N+](=O)[O-]	0.6%	6.31µM*	1.2%	-1.4%	-2.5%	-4.4
COc1cc(CN2CC(=O)N(c3ccc(C)cc3)C2=S)cc(OC)c1OC	0.9%	-18.2%	-0.5%	-3.8%	0.8%	-1.4
CC(C)c1ccc(Nc2nc(N3CCOCC3)nc(N3CCOCC3)n2)cc1	1.8%	?	-0.9%	/	/	0.7
CCOC(=O)C1CCCN(c2nc3c(S(=O)(=O)c4ccc(C)c(C)c4)nnn3c3ccc(Cl)cc23)C1 (stereo not drawn)	10.8%	16.7%	/	/	/	/
COC(=O)c1scc(-c2ccc(C)cc2)c1S(=O)(=O)N1CCN(c2cccc(OC)c2)CC1	-5.4%	?	/	/	/	/
O=C(NC(c1ccccc1)c1ccc2ccccc2n1)C1CCN(CCOc2ccc(Cl)cc2)CC1 (stereo not drawn)	-5.2%	11.2µM*	-20.1%	/	/	1.0
CN(C)CCN(C(=O)c1cccc2ccccc12)c1nc2cc3c(cc2s1)OCO3	-5.6%	10µM*	5.3%	-11.7%	-5.4%	-0.8
CCCC(=O)Nc1ccc2c(c1)nc(CN1CCN(C(=O)OCC)CC1)n2C	-4.0%	4.3%	4.3%	-1.7%	-0.4%	0.7
O=C(CC(CC(=O)c1ccccc1)c1ccccn1)c1ccccc1	-0.9%	10µM*	14.5%	-1.8%	/	0.4
O=C(CCC1N=C2c3ccccc3N=C(SCC(=O)NCC3CCCO3)N2C1=O)NCc1ccc(F)cc1 (stereo not drawn)	-7.0%	-0.2%	-4.6%	-3.7%	-1.1%	-45.8*
Cn1c(=O)c(/C=C/c2ccccc2)nc2ccccc21	114.3%	3.6%	15.0%	-0.5%	-0.4%	-2.5
Cc1ccc(-n2ncc3c(N(C)Cc4ccccc4)ncnc32)cc1	2.7%	-8.6%	/	/	/	/
S=C(Nc1ccc(Cl)cc1)NC1CC2CCC(C1)N2Cc1ccccc1 (stereo not drawn)	-2.4%	7.08µM*	8.7%	-2.6%	0.1%	-2.5
CO[C@]1(NC(=O)Cc2cccs2)C(=O)N2C(C(=O)O)=CC(COC(N)=O)S[C@H]21 (stereo partly drawn)	/	/	-4.4%	/	/	/
Cc1ccc(-c2nc(SCC(=O)Nc3cc(S(=O)(=O)N4CCCCC4)ccc3Cl)n[nH]2)cc1	?	10µM*	13.6%	-7.1%	-0.2%	1.4
